Compound activity: PubChem BioAssay, National Center for Advancing Translational Sciences (NCATS)
In the library only some 4.6% were active in any assay of this set; here they are far more common.
TRHR agonist – agonists of human TRH receptor; P34981; TRHR cells, calcium flux fluo-8, FDSS agonist mode; activation, % at 2 µM; 360,000 compounds, 0.18% hits
Target sequence (P34981 whole entry, looked up): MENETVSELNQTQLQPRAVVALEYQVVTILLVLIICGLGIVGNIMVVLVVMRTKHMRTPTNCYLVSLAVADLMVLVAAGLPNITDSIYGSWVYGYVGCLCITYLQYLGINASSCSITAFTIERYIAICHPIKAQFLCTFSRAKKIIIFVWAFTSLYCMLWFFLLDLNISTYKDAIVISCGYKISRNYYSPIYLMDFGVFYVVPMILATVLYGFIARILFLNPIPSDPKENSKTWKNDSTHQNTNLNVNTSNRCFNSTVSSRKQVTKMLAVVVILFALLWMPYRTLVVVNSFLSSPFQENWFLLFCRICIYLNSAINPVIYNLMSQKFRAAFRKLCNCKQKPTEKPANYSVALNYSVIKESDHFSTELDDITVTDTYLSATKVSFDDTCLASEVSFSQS
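Steps: seed TRHR cells overnight; add fluo-8 no-wash Ca dye, RT 30 min–1.5 h; record 10 s baseline; pin-transfer compounds; monitor fluorescence 1 cycle/s for the agonist window. Calcium increases flag candidate agonists.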
D1 antagonist – blocks dopamine activation of the human D1 receptor; P21728; HEK293 TREx D1 cells, calcium flux, dopamine EC80; hits give low values; activity change, negative = inhibition, % at 10 µM; 360,000 compounds, 3.2% hits; AID 504652; in the data active means activity change below about -30%
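Allosteric or orthosteric antagonism assessed as attenuation of the calcium response to EC80 dopamine, added 180 s after compound, in induced HEK293 Trex D1 cells loaded with no-wash calcium dye.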
D1 PAM – potentiators of human D1 dopamine receptor | P21728 | HEK293 TREx D1 cells, calcium flux, dopamine EC20 potentiation | potentiation, % at 10 µM | 360,000 compounds, 0.036% hits | AID 504651; in the data active means potentiation above about 30%
TRHR enhancer – allosteric enhancers of human TRH receptor | P34981 | TRHR cells, fluo-8 calcium fluorescence, EC20 TRH enhancement | enhancement, % at 2 µM | 360,000 compounds, 0.66% hits | AID 493056; in the data active means enhancement above about 30%
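TRHR-expressing cells loaded with fluo-8 calcium dye were read kinetically (ex 480/em 530) during compound addition, then stimulated with an EC20 of TRH (10 nM final). Enhancement of the Gq-mediated intracellular calcium response was scored.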
D1 agonist – agonists of human D1 dopamine receptor. 360,000 compounds, 1% hits. P21728. activation, % at 2 µM. HEK293 T-REx D1 cells, calcium flux, agonist mode. AID 504660
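Tetracycline-induced HEK293 TREx D1 cells, force-coupled to calcium signalling, were dye-loaded with a no-wash calcium kit. Compound was pin-added after a 10 s baseline. Fluorescence was read kinetically at 1 cycle/s for 180 s, with calcium rises flagged as agonism.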
Numbers stand for hits; . = inactive; / = no result given; ! = repeats disagree. Unless noted, no stated cut-off is given here; in the data, active means activation above about 30%; inactive means the rest.

SMILES	TRHR agonist	D1 antagonist	D1 PAM	TRHR enhancer	D1 agonist
O=C(/C=C/c1ccccc1)NCCSCc1ccccc1Cl	.	-32	.	.	.
Cc1cnc(NS(=O)(=O)c2ccc(Cl)cc2)c(Br)c1	.	-38.5	.	.	.
CC(=O)N1CCCc2ccc(NS(=O)(=O)c3ccc(C)cc3)cc21	.	.	.	.	.
Cc1cccc(OCCCCn2c(CO)nc3ccccc32)c1	.	-38	.	.	.
CC(=O)c1c(OC(=O)c2ccccc2)c2ccccc2n1C	.	.	.	.	.
Cc1ccc(NC(=O)CCN2C(=O)NC3(CCCC3)C2=O)cc1S(=O)(=O)N1CCOCC1	.	-92.3	.	.	.
COc1cc(C)c(C)cc1S(=O)(=O)Nc1cccc(-c2ccc(N3CCOCC3)nn2)c1	.	-69	.	.	.
COc1ccc(C)cc1N(C)C(=O)c1sc2nc3n(c(=O)c2c1C)CCCCC3	.	.	.	.	43
Cc1ccc2nc3c(cc(C(=O)NCc4ccco4)c(=N)n3C3CCCC3)c(=O)n2c1	.	.	/	.	39.1
Cc1ccc(S(=O)(=O)N/N=C/c2ccc(OC3CSC3)cc2)cc1	.	.	.	.	60.9
Cc1ccc(Sc2c(C)nn(C(=O)COc3ccc(F)cc3)c2C)cc1	.	.	.	.	.
CCN1C(=O)C(CC(=O)Nc2ccc(C)cc2C)Nc2cc(S(=O)(=O)N(C)C)ccc21 (stereo unspecified)	.	.	.	.	.
S=C(NCc1ccco1)Nc1ccccc1	.	.	.	.	.
CN(C)C(=O)N1CCC(C(=O)NCc2ccc(F)cc2)CC1	.	.	.	.	.
CCCCCCN(C(=O)CCCCCN1C(=O)NC(c2ccccc2)C(C(=O)OCc2ccccc2)=C1C)C(C(=O)NCCCC)c1ccc(OCC(=O)OC)c(C(=O)OC)c1 (stereo unspecified)	.	-54	.	.	38
COc1cc2c(c(OC)c1OC)-c1c(cc(OC)c(OC)c1OC)C[C@H](C)[C@H](C)C2	.	.	.	.	.
CCN(CC(=O)NCc1cccs1)C(=O)CN(C)S(=O)(=O)c1ccc(C)cc1	.	.	.	.	.
O=C(NCCc1ccc(Cl)cc1)c1ccc2c(c1)OCCO2	.	-37	.	.	.
O=C(O)CSC1CC(=O)N(c2ccc(Br)cc2)C1=O (stereo unspecified)	.	.	.	40.4	.
Cc1ccccc1CS(=O)(=O)c1ncc(Cl)c(C(=O)Nc2ccc(F)cc2)n1	.	.	.	.	.
Cc1cc(C(=O)NCc2cc(C(=O)O)co2)co1	.	.	.	.	.
CC1CCCCN1C(=O)CSc1n[nH]c(-c2ccccc2)n1 (stereo unspecified)	.	-31	.	.	.
O=C(/C=C/c1ccco1)NC(=S)Nc1cccc([N+](=O)[O-])c1	.	.	.	32	.
CCNC(=S)N1CCN(c2nc(-c3cccc(OC)c3)cs2)CC1	.	-30	.	.	.
CCCN(CCC)C(=O)c1cc2c(=O)n3cccc(C)c3nc2s1	.	-60!	.	.	.
SMILES	TRHR agonist	D1 antagonist	D1 PAM	TRHR enhancer	D1 agonist
CCn1cc(C(=O)NCc2ccccc2)c(=O)c2cc(S(=O)(=O)N3CCc4ccccc4C3)ccc21	.	.	.	.	.
Cc1ccc(-c2nc3c(c(=O)c4ccccc4n3C)c(=O)n2Cc2ccco2)cc1	.	.	.	.	.
CSc1ccccc1C(=O)NCCOc1cccc(C)c1	.	-50	.	.	.
CCN(C(=O)CSc1nc2ccccc2[nH]1)c1ccccc1	.	.	.	.	.
CN(C(=O)COC(=O)c1cccnc1Nc1ccccc1F)C1CCS(=O)(=O)C1 (stereo unspecified)	.	-31	.	.	.
O=C(Nc1ccc(-c2nc3ccccc3[nH]2)cc1)c1ccco1	.	-46	.	.	.
O=C(COc1cccc(F)c1)Nc1nc(-c2ccncc2)cs1	.	.	.	.	.
Cc1cccc(C(=O)Nc2ccn(C)n2)c1	.	.	.	.	.
O=C(COC(=O)c1ccc(S(=O)(=O)NCc2ccco2)cc1)NCc1ccc(F)cc1	.	-41	.	.	.
COc1ccc(CCNC(=S)NC2CCN(Cc3ccccc3)CC2)cc1	.	.	.	.	42
O=C(Nc1cc(S(=O)(=O)N2CCOCC2)ccc1O)c1ccc(NS(=O)(=O)c2ccc(Cl)s2)cc1	.	-68	.	.	.
CC(C)COc1ccc(C(=O)NC(=S)Nc2ccc(CN3CCOCC3)cc2)cc1	.	.	.	.	.
CCN1/C(=C/C=C/c2oc3ccc(-c4ccccc4)cc3[n+]2CC)Oc2ccc(-c3ccccc3)cc21	316.8	-84.2	.	.	547.2
COC(=O)/C=C/S(=O)(=O)c1ccc(NC(C)=O)cc1	.	.	.	33	.
CCOC(=O)C1=C(C)N=c2s/c(=C\c3ccc(OCC(=O)O)cc3)c(=O)n2C1c1ccccc1OC (stereo unspecified)	.	.	.	.	.
Cc1ccc(Nc2nc(-c3ccc(F)cc3)cs2)nc1	.	-37	.	.	.
Cc1nn2c(-c3cccc(NC(=O)c4ccco4)c3)nnc2c2ccccc12	.	.	.	.	.
COc1cc2ccccc2cc1C(=O)Nc1cccc(-c2nc3cc(C)ccc3o2)c1C	.	.	.	.	.
COC(=O)c1ccccc1NC(=O)CSc1nc(-c2ccccc2)cc(C(F)(F)F)n1	.	-41.9	.	.	.
O=C(CCCn1c(=O)c2ccccc2n(CC(=O)Nc2cccc(Cl)c2)c1=O)NCc1ccc2c(c1)OCO2	.	.	.	.	.
CCc1ccc(C(=O)CN2C(=O)NC(C)(c3ccc(C)cc3)C2=O)cc1 (stereo unspecified)	.	.	.	.	.
Cc1cnc(NC(=O)Nc2ccccc2)c(C)n1	.	.	.	.	.
O=C(CSc1n[nH]c(-c2ccccc2)n1)Nc1ccccc1O	.	.	.	.	.
